The list is not random: actives were taken first. Their share in the collection is about 17%.
ATXN2 expr inh – reduces ATXN2 reporter expression in HEK-293 cells. Potency, µM (doses to about 57 µM), inactives show at the highest dose activity change, negative = inhibition, most hits filed as inhibitors. AID 1745845. HEK-293 ATXN2-luciferase reporter, luminescence, 24 h. 360,000 compounds, 0.72% hits; further: on the % scale 0 is the no-effect control and ±100 the full control effect; nearly all actives have a fitted effect of over 55% in size
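ATXN2-luciferase reporter cells (luciferase flanked by upstream and downstream ATXN2 gene portions) were treated 24 h at 37 °C with compounds at up to 57 uM. SteadyGlo luminescence gave expression; GF-AFC fluorescence gave viability.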
ATXN viability – viability counter-screen for ATXN expression inhibitors; S2 cells (HEK-293 line with an ATXN2-luciferase reporter) viability, CellTiter-Fluor protease fluorescence, 24 h; Potency, µM (titrated, usually from 56.7 µM), actives largely listed as cytotoxic; 400,000 compounds, 0.49% hits; AID 651635; further: nearly all actives have a fitted effect of over 40% in size
TDP1 cell noCPT – qHTS for Inhibitors of human tyrosyl-DNA phosphodiesterase 1 (TDP1): qHTS in cells in absence of CPT; 420,000 compounds, 15% hits; Potency, µM (doses to about 46.2 µM), without a hit: at the top dose activity change, negative = growth inhibition, usual class: inhibitors; DT40 Tdp1-/- hTDP1 cells, no CPT, ATP luminescence, 48 h; further: on the % scale 0 is the no-effect control and ±100 the full control effect; nearly all actives have a fitted effect of over 55% in size
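Growth of hTDP1-complemented DT40 Tdp1-knockout cells is measured by ATP luminescence after at least 48 hr compound exposure at 37 °C, with DMSO substituting for the 20 nM CPT used in the parallel screen.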
TDP1 cell CPT – growth inhibition of DT40 Tdp1-/-;hTDP1 cells with camptothecin (screen for TDP1 inhibitors). chicken DT40 Tdp1-/-;hTDP1 cells + 20 nM CPT, ATP luminescence, 48 h. Potency, µM (series often up to 46.2 µM), for inactives: at the highest dose activity change, negative = growth inhibition, hits mostly inhibitors. 420,000 compounds, 12% hits. AID 686979; further: on the % scale 0 is the no-effect control and ±100 the full control effect; nearly all actives have a fitted effect of over 55% in size
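Cell growth measured by CellTiter-Glo luminescence after a minimum 48 h, 37 C compound exposure with 20 nM CPT in Tdp1-knockout DT40 cells stably expressing hTDP1, seeded 400/well; qHTS titration format.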
HepG2 tox – kills HepG2 cells in TGF-b inhibitor counter-screen. 410,000 compounds, 0.76% hits. Potency, µM (titrated, usually from 46.1 µM), for the others: at the highest dose activity change, negative = cytotoxicity, hits mostly cytotoxic. HepG2 CAGA-GFP viability, ATP luminescence, 18 h
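HepG2 CAGA-GFP cells (1000/well, DMEM with 1% FBS) received compound, then TGF-beta at 500 pg/mL final, and were incubated 18 hours at 37 degrees C. Viability was read by CellTiter-Glo luminescence. Media-only wells were set as complete cell-killing and DMSO as no toxicity.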
TGFb SMAD3 inh – inhibitors of TGF-b signaling; AID 588855; 410,000 compounds, 1.2% hits; Potency, µM (highest dose often 46.1 µM), inactives show at the highest dose activity, negative = inhibition, usual class: inhibitors; HepG2 CAGA-GFP TGF-b/SMAD3 reporter, GFP fluorescence, 18 h; TGF-beta stimulated, 500 pg/mL final; further: on the % scale 0 is the no-effect control and ±100 the full control effect; nearly all actives have a fitted effect of over 65% in size
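Cell-based qHTS in HEPG2 carrying a CAGA-GFP Smad reporter; compounds added before 500 pg/mL final TGF-beta, 18 h incubation at 37 degrees C, GFP fluorescence quantified per cell by imaging cytometry.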
The depositor's hits bear a star; i = inactive; u = inconclusive; x = not tested or not shown; [ ] = another dose, or the depositor's remark. The call rests on the fitted dose curve; in most records, active means well fitted curve in the direction sought with a large enough effect; inconclusive means small, poorly fitted or top-dose-only effect, or another doubt; inactive means no such curve, though single readings can be large; an effect the other way counts as inactive or inconclusive. Potency means the concentration at half of the fitted maximal effect.

SMILES | ATXN2 expr inh | ATXN viability | TDP1 cell noCPT | TDP1 cell CPT | HepG2 tox | TGFb SMAD3 inh
Cc1cccc(NC(=O)c2sc3nc4c(cc3c2N)CN(Cc2ccccc2)CC4)c1 | u | u | 18µM* | 15µM* | 1% | 10%
COc1cc2ccccc2cc1C(=O)Nc1cccnc1 | 46% | i | u | -11% | -27% | 0%
CCCNC1=CC(=O)CC(C)(C)C1 | 0% | i | -6% | -1% | 26% | 18%
COc1cccc(-c2ccc(CN3C(C(C)C)C(=O)N(Cc4cn(CCC5OCCO5)nn4)CCS3(=O)=O)cc2)c1OC (centres undefined) | 12% | i | u | 21µM* | -8% | 11%
CC(C)CC(COCc1ccc(C(F)(F)F)cc1)N1CCN(C(=O)c2ccc(C(F)(F)F)cc2)CCC1=O (centres undefined) | u | u | u | u | -52% | u
Cc1ccc(C(=O)C(c2ccccc2)N2Cc3ccccc3C2=N)cc1 (centres undefined) | 0% | 14µM* | 8.2µM* | 10µM* | -53% | u
COc1ccccc1CCNC(=O)CSc1nc(=O)[nH]c2c1CCC2 | -3% | i | -8% | 8% | 2% | -16%
Cc1ccc(CNC(=O)COC(=O)c2cccnc2Cl)cc1 | 10% | i | -6% | -20% | -1% | -4%
CCCCCn1c(C)c2c(OCC)cccc(=O)c2c1C | x | u | u | 23µM* | 2% | -28%
CCOC(=O)c1c(C)[nH]c(C(=O)N/N=C/c2ccc(OC)c(OC)c2)c1C | x | i | 0.92µM* | 1.2µM* | -4% | 8%
Nc1ccn([C@@H]2O[C@H](CNC(=O)[C@@H](Cc3cn(COCc4ccccc4)cn3)NC=O)[C@@H](O)[C@H]2O)c(=O)n1 | -3% | i | -9% | 1% | 7% | 2%
CCn1c(-c2ccccc2F)nc2cc(NC(C)=O)cc(C(=O)N(C)Cc3ccccn3)c21 | x | i | -3% | 4%[9.04 µM] | x | x
O=C(O)C(C=C(Cl)Cl)N1CCOCC1 (centres undefined) | 2% | i | -7% | -2% | -8% | 1%
CCN(CC)C(=O)Cn1c(=O)n(CCCCCC(=O)NCc2ccc3c(c2)OCO3)c(=O)c2sccc21 | x | x | -30% | u | -13% | -8%
COc1ccccc1N/C(=N/S(=O)(=O)c1ccc(C)cc1)c1ccccc1 | -20% | x | 18µM* | u | 51% | 22%
CC1(C(=O)NC(=S)NNC(=O)c2ccncc2)CCCCC1 | -27% | i | 16µM* | 13µM* | -26% | u
O=C(CCN1Cc2ccccc2C1)c1ccc2c(c1)OCCO2 | u | x | 5.2µM* | 3.7µM* | 10µM* | 13µM*
O=S(=O)(NCC(c1ccco1)S(=O)(=O)c1cccs1)c1ccccc1 (centres undefined) | x | x | -28% | u | 3% | -11%
Oc1[nH]c2ccc(Br)cc2c1N=Nc1ccc(F)cc1 | 19% | i | 8% | 24% | 6% | 6%
C=CCc1ccc(OCCOc2cccc3cccnc23)c(OC)c1 | 2% | i | u | u | -3% | -4%
O=C(NCc1cccc(F)c1)c1cccc(OC2CCN(C(=O)C3CC3)CC2)c1 | -17% | i | 18µM* | u | 4% | -16%
COc1ccc(CC(C)N2CCN(c3cccc(C(F)(F)F)c3)CC2)cc1OC (centres undefined) | -35% | i | 26µM* | u | -34% | -22%
CN1C(=O)C2(N=c3ccccc3=N2)c2ccccc21 | 15% | i | 15µM* | u | -15% | -22%
Cc1ccc(CNC(=O)CSc2c3c(nc4ccc(Cl)cc24)CCCC3)cc1 | x | x | u | u | -13% | -1%
CCOC(=O)C1CCC(=O)C1 (centres undefined) | 7% | i | -20% | -2% | 2% | 19%
SMILES | ATXN2 expr inh | ATXN viability | TDP1 cell noCPT | TDP1 cell CPT | HepG2 tox | TGFb SMAD3 inh
O=C(Nc1cccc(C(F)(F)F)c1)Nc1nnc(N2CCCCCC2)s1 | -2% | i | 5.8µM* | u | 1% | -2%
S=C(NC1CCCC1)N1CCN(c2ccccn2)CC1 | -12% | u | u | 2% | -3% | 1%
COc1cccc(CNC(=O)c2ccc3c(c2)c(C)c(C)n3Cc2ccccc2)c1OC | x | x | 23µM* | 21µM* | -44% | 0%
Cc1ccc(CNC(=O)CCCCCn2c(=O)c3sccc3n(CC(=O)C(C)(C)C)c2=O)cc1 | -17% | u | u | u | -8% | -16%
COC(=O)c1c(C)oc2ccc(N(C(=O)c3ccncc3)S(=O)(=O)c3ccc(OC)cc3)cc12 | x | x | 0.52µM* | 0.58µM* | -13% | -33%
COC(=O)c1cccc(CC2(C)C(=O)Nc3ccc(OC(F)(F)F)cc32)c1 (centres undefined) | -30% | i | u | u | -36% | u
CC(Oc1ccccc1)C(=O)Nc1nc(-c2ccccn2)cs1 (centres undefined) | u | u | 3.3µM* | 3.7µM* | -22% | -21%
CCn1c(SCC(=O)N(C)Cc2ccc(OC)c(F)c2)nc2cc(S(N)(=O)=O)ccc21 | -18% | i | 1% | 1% | -24% | -4%
CCc1ccc(CNC(=O)c2cnc3sc(N(CC)CC)nn3c2=O)cc1 | x | x | u | 13µM* | -35% | u
Cc1cc2oc(=O)cc(CN3CCN(c4ccccc4)CC3)c2cc1Cl | 5% | i | -4% | -2% | -17% | -14%
Oc1c(Cl)cc(Cl)cc1/C=C/c1ccc2cccc(O)c2n1 | u | i | u | u | -38% | u
C[C@H]1COC(=O)[C@H](Cc2ccc(F)cc2)C/C=C\C[C@@H](CC(=O)N(CCO)Cc2ccccc2)C(=O)N1 | -11% | i | 21µM* | 15µM* | -15% | -14%
CSc1nc(N)nc(SCCS(=O)(=O)c2ccc(Cl)cc2)c1C#N | u | u | 26µM* | 21µM* | 0% | u
CC1CN(c2nc(N(C)c3ccccc3)nc(N)c2[N+](=O)[O-])CC(C)O1 (centres undefined) | -2% | i | u | -20% | -20% | -5%
CCCN(CCC)CC(O)Cn1cc(/C=C/C(=O)c2cccs2)c2ccccc21 (centres undefined) | -5% | i | u | 18µM* | -20% | -21%
